Experiment [1] is described as follows: AP1 Signaling Pathway (AID 357; active means well fitted curve in either direction with a large enough effect, not every such curve was filed as active;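 further: ME-180 reporter cells stimulated with EGF at its EC50 level; on the % scale 0 is the no-effect control and ±100 the full control effect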). To be noted: ME-180 AP-1-bla reporter, EGF-induced, beta-lactamase ratio, 5 h. In short, it runs like this:
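Cells are seeded overnight, exposed to compound titrations and an EC50 level of EGF for 5 hours at 37 °C, then loaded with CCF4 dye for 2.5 hours. Beta-lactamase activity under the AP-1 element is read as a blue/green ratio.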

In experiment [2] the target is Cytochrome P450 1A2 (Homo sapiens) (UniProt P05177). As to the kind of experiment: p450-cyp1a2 (AID 410; calls by dose curve; further: potency means the concentration at half of the fitted maximal effect;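 on activity change, negative = inhibition: -100% = full effect of reference inhibitor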). In outline: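 Luminescent demethylation readout: Luciferin-ME (100uM, equal to Km) turned over by 20nM CYP1A2 for 60 min at room temperature after NADPH regeneration addition, following 10 min compound preincubation. Normalization used 57 uM furafylline as full inhibition.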
Sequence of Cytochrome P450 1A2 (Homo sapiens) (P05177 whole entry, looked up): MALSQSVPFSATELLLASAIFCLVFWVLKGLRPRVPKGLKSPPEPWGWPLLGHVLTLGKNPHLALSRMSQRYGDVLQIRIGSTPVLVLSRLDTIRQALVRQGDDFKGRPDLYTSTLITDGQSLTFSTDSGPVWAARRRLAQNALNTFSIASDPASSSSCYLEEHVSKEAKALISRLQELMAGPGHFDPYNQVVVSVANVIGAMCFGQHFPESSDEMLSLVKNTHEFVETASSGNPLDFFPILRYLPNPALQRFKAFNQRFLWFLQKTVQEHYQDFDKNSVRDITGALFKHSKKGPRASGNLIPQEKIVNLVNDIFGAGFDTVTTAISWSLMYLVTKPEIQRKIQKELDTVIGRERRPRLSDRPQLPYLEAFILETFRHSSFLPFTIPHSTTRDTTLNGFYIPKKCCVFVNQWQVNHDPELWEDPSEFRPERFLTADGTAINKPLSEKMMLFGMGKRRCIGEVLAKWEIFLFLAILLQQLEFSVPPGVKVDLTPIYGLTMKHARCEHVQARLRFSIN

Experiment [3] is described as follows: NFAT Signaling Pathway (AID 444; active means well fitted curve in either direction with a large enough effect, not every such curve was filed as active;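 further: carbachol stimulus at about its EC50 of 1 µM final; on the % scale 0 is the no-effect control and ±100 the full control effect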). As to conditions: Jurkat NFAT-bla M1, carbachol, beta-lactamase ratio, 5 h; at 38 µM (top of the series). In short, it runs like this: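 Jurkat cells with NFAT-driven β-lactamase reporter and co-expressed M1 receptor, stimulated with carbachol (final 1 uM, ~EC50), compound titration, 5 h at 37 °C. CCF4 loaded 1 h at RT; 460/530 nm ratio gave %activity and AC50.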

A short description of experiment [4]: Stat Signaling Pathway (AID 446; active means well fitted curve in either direction with a large enough effect, not every such curve was filed as active;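 further: ME-180 cervical cancer cells given 40 pM IL-6 alongside compound; SIE-controlled beta-lactamase reporter measured as 460/530 nm FRET emission ratio; on the % scale 0 is the no-effect control and ±100 the full control effect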). To be noted: ME-180 (cervical carcinoma) SIE beta-lactamase reporter, IL-6 stimulated, 5 h. In outline:
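Compound effects on IL-6-induced STAT reporter activity were measured in ME-180 cells. After overnight culture, cells were co-treated with 40 pM IL-6 for 5 hrs before beta-lactamase substrate loading at room temperature.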

For experiment [5], the target named is Glucocorticoid receptor (Homo sapiens) (UniProt P04150). Briefly: GR-GFP Redistribution (AID 450;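 active means compounds whose dose series gives a full or clear partial fitted curve of increased nuclear translocation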; further: potency means the concentration at half of the fitted maximal effect). To be noted: U2OS GR-GFP nuclear translocation, laser cytometry, 2 h.
Sequence of Glucocorticoid receptor (Homo sapiens) (P04150 whole entry, looked up): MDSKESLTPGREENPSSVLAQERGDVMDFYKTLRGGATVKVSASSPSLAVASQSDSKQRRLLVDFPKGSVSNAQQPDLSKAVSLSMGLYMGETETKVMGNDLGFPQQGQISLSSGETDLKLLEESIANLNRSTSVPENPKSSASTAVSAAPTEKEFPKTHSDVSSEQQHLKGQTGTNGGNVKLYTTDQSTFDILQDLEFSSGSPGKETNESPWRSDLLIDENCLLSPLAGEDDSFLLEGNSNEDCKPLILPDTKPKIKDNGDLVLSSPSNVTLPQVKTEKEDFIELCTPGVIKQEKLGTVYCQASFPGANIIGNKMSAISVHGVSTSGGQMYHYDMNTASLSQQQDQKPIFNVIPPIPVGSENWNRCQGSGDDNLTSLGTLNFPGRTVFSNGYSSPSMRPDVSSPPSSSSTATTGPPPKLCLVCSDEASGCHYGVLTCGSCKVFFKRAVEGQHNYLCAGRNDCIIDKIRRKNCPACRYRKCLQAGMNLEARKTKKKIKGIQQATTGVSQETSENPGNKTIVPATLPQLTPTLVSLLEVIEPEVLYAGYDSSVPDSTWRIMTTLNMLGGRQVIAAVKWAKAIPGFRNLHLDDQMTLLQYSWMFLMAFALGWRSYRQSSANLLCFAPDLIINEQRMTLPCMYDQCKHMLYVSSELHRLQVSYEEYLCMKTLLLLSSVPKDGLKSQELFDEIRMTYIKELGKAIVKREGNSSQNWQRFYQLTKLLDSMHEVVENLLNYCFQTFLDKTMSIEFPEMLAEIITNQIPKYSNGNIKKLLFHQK
Experiment [6] has the same target. Briefly: GR-EFC Redistribution (AID 451; calls by dose curve; further: potency means the concentration at half of the fitted maximal effect). To be noted: CHO-K1 GR-EFC translocation, beta-gal luminescence, 2 h. In short, it runs like this:
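CHO-K1 cells expressing nuclear EA and GR-ED fragments of b-gal; compounds titrated up to 46 uM final, 2 h at 37 C. GR nuclear translocation read as complemented b-gal luminescence after 1 h RT detection.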

The target of experiment [7] is Mitogen-activated protein kinase 10 (Mus musculus) (UniProt Q61831). Briefly: JNK3 AlphaScreen Assay (AID 530; active means well fitted curve in either direction with a large enough effect, not every such curve was filed as active;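 further: kinase came from lysate of stimulated human HepG2 cells; signal reports phosphorylation of biotinylated GST-cJun 1-79 at Ser73 with 10 µM ATP; on the % scale 0 is the no-effect control and ±100 the full control effect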). In short, it runs like this:
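Activity was read by AlphaScreen after JNK3-containing HepG2 lysate (cytokine pre-activated) phosphorylated biotinylated GST-cJun with 10 uM ATP at room temperature. Phospho-Ser73 cJun antibody with Protein-A acceptor beads provided detection.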
In general terms: Bead proximity is the source of the signal in Alpha formats.

The target in experiment [8] is 3',5'-cyclic-AMP phosphodiesterase 4B (Homo sapiens) (UniProt Q07343). Briefly: qHTS Assay for Inhibitors of PDE-IV (AID 607; active means well fitted activation curve with a large enough effect in the main read-out, with a control signal flat, not every such curve was filed as active; further: potency means the concentration at half of the fitted maximal effect). In short, it runs like this:
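ACTOne HEK293 cells carry a modified cAMP-gated CNG channel and express endogenous PDE4; plated 1000 cells/well, compounds up to 22.9 uM final. Membrane-potential dye fluorescence (ex 535/em 590) was read; parental cells received 10 uM forskolin + 100 uM RO 20-1724.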

The target in experiment [9] is Guanine nucleotide-binding protein G(i) subunit alpha-1 (Homo sapiens) (UniProt P63096). Briefly: qHTS Assay for Inhibitors of RGS12 GoLoco Motif Activity (Green Fluorophore) (AID 879).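 Further: 0% = labeled peptide with Gαi1 and full inhibition = labeled peptide alone without protein; negative values mean loss of peptide binding seen as reduced polarization.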 In outline:
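A drop in FITC polarization marked displacement of the FITC-tagged RGS12 GoLoco peptide (10 nM) from Gαi1 (50 nM). Compounds were incubated 10 min at room temperature in Tris pH 7.5 buffer containing 150 mM NaCl, 0.1 mM GDP and 0.05% NP40; unlabeled peptide titration served as control.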
A general note: qHTS replaces the single test concentration by a dilution series.

In experiment [10] the target is Cytochrome P450 2C19 (Homo sapiens) (UniProt P33261). Briefly: qHTS Assay for Inhibitors and Substrates of Cytochrome P450 2C19 (AID 899). Further: on the % scale 0 is the no-effect control and ±100 the full control effect; nearly all actives have a fitted effect of over 60% in size. In outline:
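5 nM human CYP2C19 with 10uM Luciferin-H EGE (at KM) in 50mM KPO4, compound preincubated 10 min at 37C, then NADPH regeneration for 60 min at 37C. Luciferin read by luminescence after detection reagent; normalized to 57uM ketoconazole as full inhibition.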

Experiment [11] is described as follows: qHTS Assay for Identification of Small Molecule Agonists for Thrombopoietin (TPO) Signaling Pathway (AID 917). Further: on the % scale 0 is the no-effect control and ±100 the full control effect. In outline:
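Stimulation at the TPO EC50 (26 pM final) was used to detect activators. Ba/F3 mouse cells bearing human TPO receptor and a luciferase reporter under the Glycoprotein IIb promoter were exposed to compounds for 24 hrs at 37 C.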

Experiment [12] has as its target Pyruvate kinase (Leishmania mexicana) (UniProt Q27686). As to the kind of experiment: qHTS Validation Assay for Inhibitors of Leishmania Mexicana Pyruvate Kinase (AID 945).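 Further: 0% = DMSO only neutral control wells.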 In outline: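 Eight-point qHTS titrations in triplicate, data normalized to DMSO neutral control. Reaction: 0.2 nM LmPYK E451W mutant, 0.5 mM PEP, 0.1 mM ADP, 7 mM MgCl2, pH 7.2, one hour at room temperature; luminescent ATP detection.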

For experiment [13], the target named is Alpha-galactosidase A (Homo sapiens) (UniProt P06280). As to the kind of experiment: Counterscreen for Glucocerebrosidase Inhibitors: qHTS Assay for Human alpha-Galactosidase at pH 4.5 (AID 992). Further: 0% is about no effect. In short, it runs like this:
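Citrate buffer pH 4.5, Tween-20 0.005%. Enzyme 2 nM, substrate 80 uM, 20 min RT. Stop pH 10. Fluorescence Ex 365/Em 440. AC50 by Hill fit.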
In general terms: A counterscreen serves to expose hits that act by an unwanted route or on another target.

The target in experiment [14] is alpha-glucosidase (Oryza sativa, rice) (UniProt Q653V4). As to the kind of experiment: Counterscreen for Glucocerebrosidase Inhibitors: qHTS Assay for Rice alpha-Glucosidase at pH 5.0 (AID 997).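 Further: 0% = full activity with enzyme and -100% = basal without enzyme.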 In short, it runs like this: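 Endpoint fluorogenic assay at pH 5.0: compounds (0.7 nM to 77 uM) titrated against 4 nM rice enzyme and 400 uM 4-MU-alpha-glucoside for 20 min at room temperature; NaOH/glycine stop, read ex 365/em 440 nm, Hill-fitted AC50.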

Experiment [15] is described as follows: qHTS Assay for Lipid Storage Modulators (AID 1519; calls by dose curve). To be noted: Drosophila S3 cells, BODIPY lipid droplet/cell ratio, laser cytometry, cells loaded with oleic acid. In outline:
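Cells seeded at 5,000 per well were treated with compounds over a concentration series and loaded with oleic acid (400 uM, as added). Lipid droplet fluorescence (488 nm excitation, 500-530 nm channel) was read by laser-scanning cytometry and normalized to 20 uM Triacsin C.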

Experiment [16] addresses Ubiquitin carboxyl-terminal hydrolase 1 (Homo sapiens) (UniProt O94782). As to the kind of experiment: Inhibitors of USP1/UAF1: Pilot qHTS (AID 504865).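 Further: rhodamine fluorescence freed from ubiquitin-rhodamine substrate followed over time; top concentration of the series differs between compounds; on the % scale 0 is the no-effect control and ±100 the full control effect; nearly all actives have a fitted effect of over 35% in size.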 In outline:
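USP1/UAF1 complex at 1 nM preincubated 15 min at room temperature with compound, then Ub-Rho substrate added at 150 nM final. Fluorescence (480/540 nm) read kinetically in 50 mM HEPES pH 7.8, 0.5 mM EDTA, 1 mM TCEP, 0.1 mg/ml BSA, 0.01% Tween-20.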

Experiment [17] deals with DNA dC->dU-editing enzyme APOBEC-3G (Homo sapiens) (UniProt Q9HC16). Briefly: qHTS for inhibitors of Vif-A3G interactions: Validation (AID 588379). Further: 0% is about no effect. In short, it runs like this:
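Yellow fluorescence (Ex 488, Em 500-530) of Vif-coexpressing HeLa A3G-eYFP cells, scanned by Acumen cytometer, reports blocked A3G degradation. Cells plated at 700/well overnight at 37 deg C before compound addition, then a further overnight compound incubation at 37 deg C.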

Experiment [18] has as its system Zika virus NS2B-NS3 protease. Briefly: Primary screen GU AMC qHTS for Zika virus inhibitors (AID 1347154).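 Further: 0% = no-inhibitor control and -100% = no-enzyme control; nearly all actives have a fitted effect of over 70% in size.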 In short, it runs like this:
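Unlinked Zika NS2B hydrophilic domain–NS3 protease complex at 25 nM in 10 mM Tris-HCl pH 8.0, 0.01% Tween 20, with an AMC peptide substrate. Fluorescence change (340/450 nm) over 15 min at room temperature, normalized to controls, fitted to 4-parameter Hill.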

Experiment [19] in a line: Primary qHTS for small molecule stabilizers of the endoplasmic reticulum resident proteome: Secreted ER Calcium Modulated Protein (SERCaMP) assay (AID 1508630). Further: on the % scale 0 is the no-effect control and ±100 the full control effect. In short, it runs like this:
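The SH-SY5Y reporter protocol was run at 3 concentrations up to 38.3 uM (primary) or 11 concentrations (follow-up): 16 h compound, 100 nM thapsigargin for 4 h, then extracellular luciferase luminescence.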

Experiment [20] deals with Cytochrome P450 3A4 (Homo sapiens) (UniProt P08684). Briefly: qHTS Assay for Activators of Cytochrome P450 3A4 (AID 885). Further: nearly all actives have a fitted effect of over 65% in size. In short, it runs like this: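 CYP3A4 activity: Luciferin-PPXE O-dealkylation, 25uM substrate, 200mM KPO4, RT throughout. Read-out is luciferase luminescence; higher values reflect activation.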
[21] abbreviates: measured here: cell count channel max response.
Where [22] appears, read: measured here: lipid channel max response.

Several values for one entry are separate records, joined by “and”; a condition that tells them apart may be missing. Identical values can stand only once. Results filed as inconclusive are left out. Some compounds were tested as several samples or in several runs, with calls that do not always agree. Activity calls are given as the source filed them. Unless noted, the call rests on the fitted dose curve; in most records, active means well fitted curve in the direction sought with a large enough effect; inconclusive means small, poorly fitted or top-dose-only effect, or another doubt; inactive means no such curve, though single readings can be large; an effect the other way counts as inactive or inconclusive. Bounds are passed on as bounds.

Sequence of Ubiquitin carboxyl-terminal hydrolase 1 (Homo sapiens) (O94782 whole entry, looked up): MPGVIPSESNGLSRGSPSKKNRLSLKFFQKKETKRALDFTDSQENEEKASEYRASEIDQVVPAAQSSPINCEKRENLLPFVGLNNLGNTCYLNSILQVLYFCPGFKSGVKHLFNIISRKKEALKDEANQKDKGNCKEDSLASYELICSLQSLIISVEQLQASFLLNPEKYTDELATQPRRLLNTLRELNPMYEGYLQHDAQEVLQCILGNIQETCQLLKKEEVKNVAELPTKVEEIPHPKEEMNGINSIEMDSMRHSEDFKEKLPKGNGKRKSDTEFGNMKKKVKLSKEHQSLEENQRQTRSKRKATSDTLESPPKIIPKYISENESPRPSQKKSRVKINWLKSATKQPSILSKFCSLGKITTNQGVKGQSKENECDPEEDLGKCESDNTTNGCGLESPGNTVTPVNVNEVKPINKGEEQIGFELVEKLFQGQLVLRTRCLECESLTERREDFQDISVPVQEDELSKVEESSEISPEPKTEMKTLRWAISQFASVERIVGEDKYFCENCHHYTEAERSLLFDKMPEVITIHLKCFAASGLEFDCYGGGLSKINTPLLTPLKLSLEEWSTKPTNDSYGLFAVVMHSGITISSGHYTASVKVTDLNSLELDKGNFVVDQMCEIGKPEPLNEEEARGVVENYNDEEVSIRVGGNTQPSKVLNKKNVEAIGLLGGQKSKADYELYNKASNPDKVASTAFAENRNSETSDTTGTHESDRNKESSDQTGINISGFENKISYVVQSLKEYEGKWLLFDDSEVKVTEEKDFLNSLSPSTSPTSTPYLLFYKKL
Sequence of DNA dC->dU-editing enzyme APOBEC-3G (Homo sapiens) (Q9HC16 whole entry, looked up): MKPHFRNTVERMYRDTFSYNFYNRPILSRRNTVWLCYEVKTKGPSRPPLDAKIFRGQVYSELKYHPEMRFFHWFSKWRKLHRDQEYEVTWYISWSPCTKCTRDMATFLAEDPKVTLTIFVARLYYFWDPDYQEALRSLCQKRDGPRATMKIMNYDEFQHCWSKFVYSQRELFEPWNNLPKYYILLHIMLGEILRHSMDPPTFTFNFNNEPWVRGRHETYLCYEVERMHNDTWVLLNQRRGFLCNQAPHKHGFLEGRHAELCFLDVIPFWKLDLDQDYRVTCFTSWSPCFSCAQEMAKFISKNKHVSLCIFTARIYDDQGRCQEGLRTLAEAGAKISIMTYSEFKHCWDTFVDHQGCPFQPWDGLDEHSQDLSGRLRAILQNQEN
Sequence of 3',5'-cyclic-AMP phosphodiesterase 4B (Homo sapiens) (Q07343 whole entry, looked up): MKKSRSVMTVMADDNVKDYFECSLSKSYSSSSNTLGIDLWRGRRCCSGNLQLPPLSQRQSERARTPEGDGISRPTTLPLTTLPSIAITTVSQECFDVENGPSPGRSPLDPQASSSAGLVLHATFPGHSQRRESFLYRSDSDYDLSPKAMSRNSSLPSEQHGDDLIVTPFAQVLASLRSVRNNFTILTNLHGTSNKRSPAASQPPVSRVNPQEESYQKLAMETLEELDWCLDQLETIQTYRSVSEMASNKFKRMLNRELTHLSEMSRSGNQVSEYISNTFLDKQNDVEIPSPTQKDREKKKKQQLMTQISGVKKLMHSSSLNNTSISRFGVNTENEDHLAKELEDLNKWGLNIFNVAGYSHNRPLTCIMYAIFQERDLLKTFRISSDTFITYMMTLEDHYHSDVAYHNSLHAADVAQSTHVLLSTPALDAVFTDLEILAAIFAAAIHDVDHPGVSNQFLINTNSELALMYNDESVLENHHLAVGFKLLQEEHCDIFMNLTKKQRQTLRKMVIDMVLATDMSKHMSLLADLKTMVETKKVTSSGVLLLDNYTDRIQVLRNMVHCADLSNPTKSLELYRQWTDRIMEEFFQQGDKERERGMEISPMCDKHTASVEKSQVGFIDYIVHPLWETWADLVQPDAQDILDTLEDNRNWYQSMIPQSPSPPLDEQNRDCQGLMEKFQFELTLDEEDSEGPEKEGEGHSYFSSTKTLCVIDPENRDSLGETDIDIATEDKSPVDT
Sequence of Cytochrome P450 2C19 (Homo sapiens) (P33261 whole entry, looked up): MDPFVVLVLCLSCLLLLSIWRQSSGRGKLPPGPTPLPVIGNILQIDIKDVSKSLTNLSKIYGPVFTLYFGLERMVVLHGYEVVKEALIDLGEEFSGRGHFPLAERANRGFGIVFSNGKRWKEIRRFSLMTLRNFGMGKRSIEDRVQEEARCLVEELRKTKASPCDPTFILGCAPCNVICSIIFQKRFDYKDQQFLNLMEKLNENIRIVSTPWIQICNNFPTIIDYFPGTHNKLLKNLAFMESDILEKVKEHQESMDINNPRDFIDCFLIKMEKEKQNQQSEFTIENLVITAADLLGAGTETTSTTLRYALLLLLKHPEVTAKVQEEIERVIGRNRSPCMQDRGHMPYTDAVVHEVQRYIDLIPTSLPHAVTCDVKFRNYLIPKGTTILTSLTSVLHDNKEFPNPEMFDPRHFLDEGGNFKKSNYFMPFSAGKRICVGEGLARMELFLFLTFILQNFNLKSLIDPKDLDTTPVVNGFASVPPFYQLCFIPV
Sequence of Alpha-galactosidase A (Homo sapiens) (P06280 whole entry, looked up): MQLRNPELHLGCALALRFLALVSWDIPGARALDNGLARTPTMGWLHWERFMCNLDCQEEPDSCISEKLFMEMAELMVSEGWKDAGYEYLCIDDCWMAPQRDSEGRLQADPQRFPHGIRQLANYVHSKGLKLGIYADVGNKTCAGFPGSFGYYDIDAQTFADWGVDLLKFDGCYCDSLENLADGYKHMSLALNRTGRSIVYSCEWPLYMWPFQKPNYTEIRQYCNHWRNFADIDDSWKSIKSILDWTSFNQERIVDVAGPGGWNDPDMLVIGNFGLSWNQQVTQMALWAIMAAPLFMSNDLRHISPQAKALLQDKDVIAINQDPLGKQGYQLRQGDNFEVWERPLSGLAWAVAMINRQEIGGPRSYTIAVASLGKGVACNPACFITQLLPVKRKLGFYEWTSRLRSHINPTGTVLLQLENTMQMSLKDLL
Sequence of Pyruvate kinase (Leishmania mexicana) (Q27686 2-499 E452W): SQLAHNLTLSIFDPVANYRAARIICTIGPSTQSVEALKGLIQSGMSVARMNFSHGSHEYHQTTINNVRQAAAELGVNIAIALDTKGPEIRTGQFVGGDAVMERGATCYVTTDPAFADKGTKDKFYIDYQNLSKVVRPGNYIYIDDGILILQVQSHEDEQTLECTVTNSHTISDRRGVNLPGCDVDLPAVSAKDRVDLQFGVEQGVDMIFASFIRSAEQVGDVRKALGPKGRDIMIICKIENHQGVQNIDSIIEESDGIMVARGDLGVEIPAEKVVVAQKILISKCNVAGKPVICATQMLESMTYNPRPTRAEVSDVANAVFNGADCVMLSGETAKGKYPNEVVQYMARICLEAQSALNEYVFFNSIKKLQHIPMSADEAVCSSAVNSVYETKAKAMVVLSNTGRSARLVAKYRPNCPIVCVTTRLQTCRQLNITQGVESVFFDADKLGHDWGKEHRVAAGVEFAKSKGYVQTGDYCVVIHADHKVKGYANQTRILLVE
Sequence of Guanine nucleotide-binding protein G(i) subunit alpha-1 (Homo sapiens) (P63096 whole entry, looked up): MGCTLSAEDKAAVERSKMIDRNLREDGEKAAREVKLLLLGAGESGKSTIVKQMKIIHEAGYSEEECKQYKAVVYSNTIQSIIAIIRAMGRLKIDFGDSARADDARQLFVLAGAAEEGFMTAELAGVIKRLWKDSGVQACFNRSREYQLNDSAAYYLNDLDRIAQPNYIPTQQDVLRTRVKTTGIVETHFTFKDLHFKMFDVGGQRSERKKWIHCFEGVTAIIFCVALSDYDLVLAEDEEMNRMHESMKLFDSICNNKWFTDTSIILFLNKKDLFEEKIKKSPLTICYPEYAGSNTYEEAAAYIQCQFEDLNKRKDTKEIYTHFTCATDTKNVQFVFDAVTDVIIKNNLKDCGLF

In the case of `O=C(O)[C@H]1CN(CCCP(=O)(O)O)CCN1`, the activity change, negative = inhibition in [1] (at 38 µM (top of the series)) is 1.7% (inactive); in experiment [3], 8.84% (inactive); in experiment [15] (at 57.5 µM (top of the series)), 5.99% (inactive) and -0.486% (inactive). Also, the Potency entry in experiment [2], in [7], in experiment [8], in [10], in [11] and in experiment [12] was “inactive” throughout. Moreover, the Potency result in experiment [16], in experiment [17], in [18] and in experiment [19] was “inactive” in each case. Also, the activity, negative = inhibition in experiment [4] (at 38 µM (top of the series)) is 7.55% (inactive). Further, the Potency in experiment [5] and in [6] was > 46 µM (inactive) in each case. Besides, the call in experiment [9], in [13] and in experiment [14] was inactive. The max response in [15] (setting [21]) is -5.69% and -2.47%; in [15] (setting [22]), 0.367% and -3.68%.

As for `N[C@@]1(C(=O)O)CN[C@H](C(=O)O)C1`, the Potency is 31.6 µM (active) in [2], > 46 µM (inactive) in [5] and > 46 µM (inactive) in [6]. Moreover, the Potency result in experiment [7], in experiment [8], in [16], in experiment [17], in experiment [18] and in experiment [19] was “inactive” throughout. The activity change, negative = inhibition in experiment [15] (at 57.5 µM (top of the series)) is -1.74% (inactive). In addition, the max response in [15] (setting [21]) was 0.388%; in experiment [15] (setting [22]), -1.87%.

Take `N[C@@H](C(=O)O)c1ccc(P(=O)(O)O)cc1`: the Potency in experiment [2] was 20 µM (active); in [5], > 46 µM (inactive); in experiment [6], > 46 µM (inactive). The Potency result in [7], in experiment [8], in [16], in experiment [17], in [18] and in experiment [19] was “inactive” each time. In experiment [15] (at 57.5 µM (top of the series)), the activity change, negative = inhibition was 2.44% (inactive). Also, the max response in experiment [15] (setting [21]) amounted to 3.42%; in [15] (setting [22]), 7.2%.

As for `CCN(CC)CCOC(=O)C1(c2ccc([N+](=O)[O-])cc2)CCCC1`, the activity change, negative = inhibition in experiment [1] (at 17.2 µM (top of the series)) was 3.14% (inactive); in experiment [15] (at 25.7 µM (top of the series)) it was -0.418% (inactive); in experiment [15] (at 57.5 µM (top of the series)), -3.02% (inactive). For the same compound, the Potency in experiment [2] is 3.98 µM (active) and 3.16 µM (active); in experiment [5], > 20.6 µM (inactive) and > 46 µM (inactive); in experiment [6] it was > 20.6 µM (inactive) and > 46 µM (inactive); in experiment [8], “inactive and 4.77 µM (active)”. In addition, in [4] (at 17.2 µM (top of the series)), the activity, negative = inhibition was 6.83% (inactive). The Potency result in experiment [20], in experiment [16], in experiment [17], in [18] and in experiment [19] was “inactive” throughout. Further, the max response was -8.14% and -12.9% in [15] (setting [21]); -19.2% and -15.6% in experiment [15] (setting [22]).

These data come from PubChem BioAssay (NCATS).
